PubChem BioAssay (NCATS)
Inconclusive results are not listed. A call without a number means that no potency is given here. Active and inactive are the calls of the source. Calls come from the whole dose curve.

Tests used:
[1] = Primary qHTS for Huh7 cytotoxicity: counterscreen for inhibitors of MERS-S pseudotyped particle cell entry (AID 1479147)
[2] = Primary qHTS for Vero E6 cytotoxicity: counterscreen for inhibitors of SARS-S pseudo-typed particle cell entry (AID 1479150); note: potency is the fitted concentration of half-maximal effect
[3] = Cytotoxicity counterscreen for inhibitors of SARS-CoV-2 cell entry (AID 1645845); note: nearly all actives have a fitted effect of over 50% in size
Procedure, shortened: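 After a 15 min room-temperature ATPLite 1step step, luminescence reflected ATP remaining in HEK293-ACE2 cells exposed to compound for 1 h plus 48 h at 37 C, with percent activity set by cell and no-cell controls.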

[4] = Confirmatory qHTS for VERO E6 Cytotoxicity Assay: Counterscreen for SARS-CoV-2 CPE Assay (AID 1508605); note: series mostly up to about 20 µM; nearly all actives have a fitted effect of over 60% in size
[5] = Confirmatory qHTS to identify inhibitors of SARS-CoV-2 cell entry (AID 1645844); note: potency is the fitted concentration of half-maximal effect; nearly all actives have a fitted effect of over 45% in size
Procedure, shortened: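 Using stable human ACE2 Expi293F cells, compounds preincubated 1 hr before spike pseudoparticle infection; luciferase signal after 48 hr at 37C, 5% CO2, normalised to spike PP and no-fusion-protein PP wells.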

[6] = Primary qHTS for inhibitors of MERS-S pseudo-typed particle cell entry (AID 1479149); note: potency is the fitted concentration of half-maximal effect; nearly all actives have a fitted effect of over 60% in size

SMILES: C#Cc1cccc(Nc2ncnc3cc(OCCOC)c(OCCOC)cc23)c1
- Potency [1]: inactive
- Potency [2]: inactive
- Potency [3]: inactive

SMILES: OC(CCN1CCCC1)(c1ccccc1)C1CCCCC1 (centres undefined)
- Potency [1]: inactive
- Potency [2]: inactive
- Potency [3]: inactive

SMILES: Cc1nc2n(c(=O)c1CCN1CCC(c3noc4cc(F)ccc34)CC1)CCCC2
- Potency [1]: inactive
- Potency [2]: inactive
- Potency [3]: inactive

SMILES: N=C(N)c1ccc(OCCCCCOc2ccc(C(=N)N)cc2)cc1
- Potency [1]: inactive
- Potency [3]: inactive

SMILES: CO[C@@]12[C@H](COC(N)=O)C3=C(C(=O)C(C)=C(N)C3=O)N1C[C@@H]1N[C@@H]12
- Potency [1]: inactive
- Potency [2]: inactive
- Potency [3]: inactive

SMILES: CN(C)C(=O)C(CCN1CCC(O)(c2ccc(Cl)cc2)CC1)(c1ccccc1)c1ccccc1
- Potency [2]: inactive
- Potency [4]: inactive
- Potency [5]: 21.5 µM (active)
- Potency [3]: inactive

SMILES: CC[C@H](C)C(=O)O[C@H]1C[C@@H](C)C=C2C=C[C@H](C)[C@H](CC[C@@H]3C[C@@H](O)CC(=O)O3)[C@H]21
- Potency [1]: inactive
- Potency [2]: 14.1 µM (active)
- Potency [3]: inactive

SMILES: CCc1nn(CCCN2CCN(c3cccc(Cl)c3)CC2)c(=O)n1CCOc1ccccc1
- Potency [2]: inactive

SMILES: C#C[C@]1(O)CC[C@H]2[C@@H]3CCC4=Cc5oncc5C[C@]4(C)[C@H]3CC[C@@]21C
- Potency [1]: inactive
- Potency [2]: inactive
- Potency [3]: inactive

SMILES: CN1CCN(CCCN2c3ccccc3Sc3ccc(C(F)(F)F)cc32)CC1
- Potency [6]: 28.2 µM (active)
- Potency [2]: inactive

SMILES: CC1(CN2CCC(n3c(=O)[nH]c4ccccc43)CC2)OCc2ccccc2-n2cccc21 (centres undefined)
- Potency [4]: inactive

SMILES: O=C(O)C(=O)c1cn(Cc2ccccc2)c2ccc(-c3ccc(OC(F)(F)F)cc3)cc12
- Potency [4]: inactive
